# An excerpt weighted towards active compounds, which were near 6.6% of everything screened.
# BoNT A protease: BoNT A light chain protease inhibition; multiplex microsphere protease substrate cleavage, flow cytometry; AID 588499; inhibition, % at 10 µM; hit rate 0.17% among 360,000; further: plate controls were buffer without enzyme for full effect and enzyme alone for no effect
# Anthrax LF inh2: inhibitors of Bacillus anthracis lethal factor protease; P15917; hit rate 0.12% among 360,000; inhibition, % at 10 µM; multiplex microsphere protease cleavage assay, LF; further: plate controls were buffer without enzyme for full effect and enzyme alone for no effect
# Target sequence (P15917 whole entry, looked up): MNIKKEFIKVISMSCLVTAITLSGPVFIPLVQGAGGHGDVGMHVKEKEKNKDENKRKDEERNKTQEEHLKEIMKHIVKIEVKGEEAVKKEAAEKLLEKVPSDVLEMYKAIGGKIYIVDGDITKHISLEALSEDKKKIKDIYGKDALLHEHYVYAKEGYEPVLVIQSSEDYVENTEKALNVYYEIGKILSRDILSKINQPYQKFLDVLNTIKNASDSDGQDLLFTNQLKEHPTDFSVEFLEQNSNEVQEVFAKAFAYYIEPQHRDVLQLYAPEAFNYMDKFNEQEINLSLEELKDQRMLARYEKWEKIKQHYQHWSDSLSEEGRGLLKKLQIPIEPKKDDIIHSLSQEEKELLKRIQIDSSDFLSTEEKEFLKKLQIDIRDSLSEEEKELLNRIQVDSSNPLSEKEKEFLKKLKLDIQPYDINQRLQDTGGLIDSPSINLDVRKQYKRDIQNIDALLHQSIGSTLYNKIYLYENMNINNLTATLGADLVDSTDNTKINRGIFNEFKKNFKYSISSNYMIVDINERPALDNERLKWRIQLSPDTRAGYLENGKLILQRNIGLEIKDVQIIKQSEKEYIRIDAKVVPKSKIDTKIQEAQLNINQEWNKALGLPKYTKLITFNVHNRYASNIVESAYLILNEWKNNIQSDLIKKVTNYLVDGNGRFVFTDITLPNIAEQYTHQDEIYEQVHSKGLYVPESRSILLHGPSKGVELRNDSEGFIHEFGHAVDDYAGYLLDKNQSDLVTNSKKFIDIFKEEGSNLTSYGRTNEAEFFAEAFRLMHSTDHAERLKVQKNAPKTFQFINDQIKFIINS
# GDH-TPI counter: inhibits GDH-TPI coupling enzymes, artifact for Mtb FBA screen. GDH-TPI coupled enzyme counterscreen, NADH absorbance. inhibition, % at 4.8 µM. hit rate 1.2% among 360,000. AID 588335; in the data active means inhibition above about 30%;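 further: 0% = DMSO wells and 100% = wells lacking the enzyme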
# Autofluor counter: flagged as autofluorescent in microsphere protease counterscreen; compound autofluorescence counterscreen, microsphere flow cytometry; stronger effect = higher value; fluorescence intensity (concentration not given with the values); hit rate 3.1% among 360,000; in the data active means fluorescence intensity above about 16000; inconclusive means no clear call, values can overlap the other calls
# BoNT F protease: blocks Botulinum neurotoxin F light chain protease | inhibition, % at 10 µM | Multiplex microsphere protease cleavage assay, flow cytometry | hit rate 0.22% among 360,000; in the data active means inhibition above about 35%, passing the limit was not always enough; inconclusive means no clear call, values can overlap the other calls; further: plate controls were buffer without enzyme for full effect and enzyme alone for no effect
# FBA Mtb inh: Mtb fructose-bisphosphate aldolase inhibition; P9WQA3; purified M. tuberculosis FBA, fluorescence read-out; inhibition, % at 1 µM; hit rate 2.3% among 360,000; in the data active means inhibition above about 27%;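 further: 0% = vehicle and 100% = reference inhibitor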
# The depositor's hits bear a star; ? = inconclusive; . = no result given; + = active, no number. Unless noted, no stated cut-off is given here; in the data, active means inhibition above about 30%; inconclusive means no clear call, values can overlap the other calls; inactive means below that.
SMILES,BoNT A protease,Anthrax LF inh2,GDH-TPI counter,Autofluor counter,BoNT F protease,FBA Mtb inh
CCCCCN(C(=O)CCC(=O)OCC(=O)c1ccc(C(C)CC)cc1)c1c(N)n(CCCC)c(=O)[nH]c1=O (stereo unspecified),-5.2,-2.2,6.6,5025,-7.0,5.5
O=C(O)c1nc(N2CCCC2)ncc1Cl,6.9,-8.4,20.4,19947*,9.5,-0.4
Cc1cccn2c(=O)c3cc(C#N)c(=NC(=O)c4ccco4)n(Cc4ccco4)c3nc12,.,.,9.2,.,.,+
Nn1c(SCC(=O)Nc2ccc(Oc3ccccc3)cc2)nnc1C1CC1,-0.1,-1.5,-0.3,10756,-8.9,-2.6
Cn1ncc([N+](=O)[O-])c1C(=O)N/N=C/c1cccc([N+](=O)[O-])c1,0.6,-2.3,5.6,2461,3.0,-3.1
CN1CCN(c2ccc([N+](=O)[O-])c(N/N=C3\CN4CCC3CC4)c2)CC1,-1.3,-2.5,0.0,20912*,-4.2,-18.6
Fc1ccc(NC(=S)N/N=C/c2cccc(Br)c2)c(F)c1,?,0.0,18.4,20663*,-3.5,-2.0
COc1cc(OC)cc(-c2c(C#Cc3ccsc3)c3cc(-c4cnc(OC)nc4)ccc3n2C)c1,0.9,-3.8,3.4,3704,-5.7,-0.5
COc1cccc(NC(=O)NCCCCc2ccccc2)c1,0.4,-3.2,6.5,?,9.6,2.5
COC(=O)c1ccc(CS(=O)(=O)c2ccc(C)cc2)cc1,?,-3.5,0.0,21233*,5.2,0.0
Cc1ccc(-c2nc3ccccc3n2C)o1,-0.8,-2.4,1.3,3876,-1.0,21.9
S=C1NCN(Cc2cccnc2)CN1c1cccc2ccccc12,1.2,?,-7.7,3772,30.9,1.2
O=C(O)CCCN1C(=O)/C(=C\c2ccc(-c3nc4ccccc4s3)o2)SC1=S,41.1*,27.5,-14.8,4325,6.3,-4.0
COC(=O)c1ccc(N/C=C/C(=O)c2ccc(OC)c(OC)c2)cc1,2.8,0.8,0.7,10599,2.6,6.5
CCSc1nnc(-c2ccc(S(=O)(=O)NCc3cccs3)cc2)o1,-0.9,-1.8,4.9,20964*,-3.7,3.7
COc1ccc(-c2cc(=O)c3c(OC)c(OC)c(OC)c(OC)c3o2)cc1,-0.6,9.2,51.0*,4299,-10.0,1.9
COC(=O)c1cnn(-c2nc(-c3ccccc3)cs2)c1N,2.5,-3.2,12.7,2955,7.3,2.1
O=C(O)c1ccc2c(c1)C(=O)N(C(Cc1ccc(O)cc1)C(=O)O)C2=O (stereo unspecified),3.0,-2.4,9.0,21507*,1.8,-1.1
O=C(NCc1ccccc1F)c1ccc(S(=O)(=O)N2CCCC2)cc1,0.1,-3.4,5.4,3900,-2.3,-2.2
O=C1/C(=C\c2ccccn2)SC(=S)N1c1ccc(S(=O)(=O)Nc2nccs2)cc1,-2.6,29.6*,3.5,3634,?,0.4
Cc1cc(=O)n(C(C)Cc2ccccc2)n1C(C)Cc1ccccc1 (stereo unspecified),0.2,4.9,13.8,3733,1.5,7.0
O=C(COC(=O)/C=C/c1ccc(F)cc1)NC1CCCC1,-0.4,-3.7,-3.9,5467,-11.8,2.9
CCn1cc(C(=O)OC(C)C(=O)Nc2c(C)n(C)n(-c3ccccc3)c2=O)c(=O)c2ccc(C)nc21 (stereo unspecified),-0.2,0.6,5.8,2084,-2.0,1.6
COc1ccc(/C=N/NC(N)=S)cc1OC(=O)c1cccc2ccccc12,-2.3,-9.5,33.5*,7952,-9.5,1.0
COc1ccc(C(C)=O)c(OCC(=O)NCCC2=CCCCC2)c1,0.1,-3.6,18.1,2940,-2.0,2.7
SMILES,BoNT A protease,Anthrax LF inh2,GDH-TPI counter,Autofluor counter,BoNT F protease,FBA Mtb inh
Cc1cc(OC(C)C(=O)NCc2cccnc2)c2c(C)c(Cc3ccccc3)c(=O)oc2c1 (stereo unspecified),1.2,-0.2,19.6,5243,3.0,18.8
CC(=O)NC1=C(N2CC2C)C(=O)C(NC(C)=O)=C(N2CC2C)C1=O (stereo unspecified),0.5,7.3,32.3*,3666,2.4,-3.5
COc1cc(C(=O)Oc2ccc3c(c2)OCC3=O)cc(OC)c1OC,1.0,2.2,7.4,4422,43.7*,-2.6
Cc1ccc2[nH]c(=O)c(CN(Cc3cccnc3)Cc3nnnn3CC3CCCO3)cc2c1 (stereo unspecified),0.3,-5.0,18.5,4625,0.9,2.2
CCC(=Nc1ccc(OC)cc1OC)c1c(O)n(C2CCCCC2)c(=O)[nH]c1=O,0.9,-1.2,7.7,22084*,-1.4,-3.8
CCC1=Nc2cc(C(=O)NCCN3CCOCC3)ccc2Sc2ccc(Br)cc21,0.5,-1.3,6.5,5383,0.9,-2.3
O=C(NCc1ccccc1)c1ncn[nH]1,0.5,6.8,7.2,4737,4.8,-5.2
CCOC(=O)Cc1cc(=O)[nH]c(Nc2nc3ccccc3o2)n1,-0.7,-4.7,17.7,6193,-9.0,6.3
Cc1nc2ccccc2n1CCc1nc2c3ccccc3nc(=S)n2[nH]1,?,-0.5,24.3,23484*,-4.5,1.0
CC(C)CCN1C(=O)c2ccccc2C1C(=O)NCc1cccnc1 (stereo unspecified),-0.7,-0.1,-5.2,4249,-4.5,3.9
COc1ccccc1N=c1oc2c(OC)cccc2cc1C(=O)NCc1ccco1,0.8,-3.2,1.9,20264*,0.6,3.1
O=C1CC(N2CCN(Cc3ccccc3)CC2)C(=O)N1c1ccc2c(c1)OCCO2 (stereo unspecified),0.4,-3.0,-3.9,4286,-6.5,5.6
CC(C)CC1=NN(C(=O)c2ccco2)C(O)(C(F)(F)F)C1 (stereo unspecified),0.6,-6.8,-6.8,4355,11.3,-1.5
COc1ccc(C2SCC(=O)Nc3c2c(=O)[nH]n3C2CCCCCC2)cc1OC (stereo unspecified),?,-8.8,-2.9,18575*,2.6,-2.7
N=c1c(C(=O)NCC2CCCO2)cc2c(=O)n3ccccc3nc2n1Cc1ccccc1 (stereo unspecified),2.6,2.3,17.6,5290,-0.9,+
O=C(NC(Cc1ccccc1)C(=O)O)/C(=C\c1ccccc1)NC(=O)c1ccc(Br)o1 (stereo unspecified),2.0,-4.0,4.9,4553,4.7,-0.4
COc1ccc(N=c2oc3c(OC)cccc3cc2C(=O)NCc2ccco2)cc1OC,?,-7.2,-5.3,19539*,-0.6,3.9
CC1CC(=O)N(CC(=O)NCc2ccco2)c2ccccc2S1 (stereo unspecified),-2.0,-0.8,8.7,23847*,-2.9,0.6
COC(=O)CSc1nnc2n1C(C)(C)Cc1ccccc1-2,-1.1,-0.5,-0.6,16446*,2.7,-3.0
